Compound activity (PubChem)
The sample as a whole holds a higher share of hits than the screen did.
Cycloheximide cs: affects cycloheximide protein synthesis inhibition readout, counter-screen; max response, %; AID 2314; 12% of 300,000 active; cell reporter, cycloheximide protein synthesis inhibition counterscreen; in the data active means max response mostly above about 13%, no sharp cut-off; inactive means mostly below about 14%; further: read at 38.3 µM for the half of the compounds with a filed dose; 0% is about no effect
RE007 growth inh: less growth of the S. pombe RE007 Vpr strain; AID 651644; Potency, µM (doses to about 92.2 µM), without a hit: at the top dose activity change, negative = less growth, actives largely listed as inhibitors; S. pombe RE007 Vpr strain, BacTiter-Glo ATP luminescence, 24 h; 0.21% of 360,000 active; active means well fitted falling curve with a large enough effect; inconclusive means small, poorly fitted or top-dose-only effect; inactive means no such curve, though single readings can be large or run the other way; further: potency means the concentration at half of the fitted maximal effect; on the % scale 0 is the no-effect control and ±100 the full control effect; nearly all actives have a fitted effect of over 50% in size
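Fission yeast RE007 carrying one integrated HIV-1 vpr copy, seeded at OD 0.01 in PMG+AL medium with 23 nL pinned compound. Grown 24 h at 30 degrees; viability read by BacTiter-Glo luminescence after 5 min.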
LmPK inhibitor: blocks Leishmania mexicana pyruvate kinase activity; AID 1721; Q27686; 0.37% of 290,000 active; Potency, µM (doses to about 57.5 µM), for the others: top-dose activity change, negative = inhibition, most hits filed as inhibitors; purified LmPK, Kinase-Glo ATP luminescence, 1 h; further: potency means the concentration at half of the fitted maximal effect; on the % scale 0 is the no-effect control and ±100 the full control effect
Target sequence (Q27686 whole entry, looked up): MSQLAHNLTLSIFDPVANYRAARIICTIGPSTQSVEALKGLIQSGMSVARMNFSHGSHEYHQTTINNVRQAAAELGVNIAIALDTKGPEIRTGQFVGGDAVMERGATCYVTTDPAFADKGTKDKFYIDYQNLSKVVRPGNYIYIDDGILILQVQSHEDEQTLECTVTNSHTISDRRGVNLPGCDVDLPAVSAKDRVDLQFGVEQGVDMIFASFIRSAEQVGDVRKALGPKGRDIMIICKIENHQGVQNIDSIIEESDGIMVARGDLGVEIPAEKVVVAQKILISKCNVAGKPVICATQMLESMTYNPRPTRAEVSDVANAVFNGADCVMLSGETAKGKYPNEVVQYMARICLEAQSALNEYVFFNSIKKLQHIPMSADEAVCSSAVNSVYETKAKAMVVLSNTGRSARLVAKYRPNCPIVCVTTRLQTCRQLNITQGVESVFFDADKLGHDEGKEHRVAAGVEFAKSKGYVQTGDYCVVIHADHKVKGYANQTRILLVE
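Pyruvate kinase activity monitored as ATP production (luciferase luminescence). Conditions: 0.1 nM enzyme, 0.5 mM PEP, 0.1 mM ADP, 1 h, RT; normalized against uninhibited and no-enzyme wells.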
TbPYK inhibitor: T. brucei pyruvate kinase inhibition. TbPYK enzyme, Kinase-Glo Plus ATP luminescence, 45 min. Potency, µM (top dose mostly 76.8 µM), inactives show at the highest dose activity, negative = inhibition, usual class: inhibitors. 0.12% of 410,000 active. AID 624173; further: potency means the concentration at half of the fitted maximal effect; on the % scale 0 is the no-effect control and ±100 the full control effect; nearly all actives have a fitted effect of over 50% in size
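Screened from lowest to highest concentration, compounds were pinned into TbPYK/substrate mixtures, and ADP (130 uM final) was added. Plates sat at room temperature for 45 min prior to Kinase-Glo Plus detection by luminescence.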
Shiga toxin inh: Shiga toxin inhibition; Vero cells, Shiga toxin protein synthesis inhibition reporter; inhibition, % at 38.7 µM; 9.2% of 290,000 active; AID 2315; in the data active means inhibition mostly above about 28%, no sharp cut-off; inactive means mostly below about 43%; further: 0% is about no effect
Giardia FBPA inh: Giardia lamblia aldolase inhibition | Potency, µM (titrated, usually from 59.6 µM), without a hit: at the highest dose activity, negative = inhibition, actives largely listed as inhibitors | 0.71% of 290,000 active | purified Giardia FBPA; further: potency means the concentration at half of the fitted maximal effect; on the % scale 0 is the no-effect control and ±100 the full control effect; nearly all actives have a fitted effect of over 55% in size
Target sequence (A8B2U2 whole entry, looked up): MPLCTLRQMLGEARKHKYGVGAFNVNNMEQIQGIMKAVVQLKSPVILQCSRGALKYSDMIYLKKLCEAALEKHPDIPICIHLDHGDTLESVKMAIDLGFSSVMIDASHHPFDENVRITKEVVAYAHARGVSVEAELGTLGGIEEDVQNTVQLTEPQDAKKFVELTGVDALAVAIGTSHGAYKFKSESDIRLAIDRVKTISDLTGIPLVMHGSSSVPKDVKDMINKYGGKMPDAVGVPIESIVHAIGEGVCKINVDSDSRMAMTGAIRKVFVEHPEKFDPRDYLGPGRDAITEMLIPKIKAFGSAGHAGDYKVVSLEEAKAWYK
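Giardia FBPA (40 nM reagent) was preincubated 10 min at RT with compound (up to 57.5 uM final), then substrate plus GAPDH/TPI/NAD/arsenate coupling system with diaphorase/resazurin was added; resorufin fluorescence (525/598 nm) was read after 20 min.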
* hit, by the source's call; u = inconclusive; x = no result shown; [ ] = another dose, or the depositor's remark. Unless noted, the call rests on the fitted dose curve; in most records, active means well fitted curve in the direction sought with a large enough effect; inconclusive means small, poorly fitted or top-dose-only effect, or another doubt; inactive means no such curve, though single readings can be large; an effect the other way counts as inactive or inconclusive.

SMILES | Cycloheximide cs | RE007 growth inh | LmPK inhibitor | TbPYK inhibitor | Shiga toxin inh | Giardia FBPA inh
Cc1cc(NC(=O)Nc2ccc(N(C)C)cc2)c2cc(F)cc(F)c2n1 | 28.1* | x | x | x | 34.2* | -4.2%
CC(=O)c1ccc(S(=O)(=O)Nc2ccc(C(=O)N3CCC3)cc2)cc1 | x | -15.4% | x | -5.2% | x | x
CSc1ccc(CCNC(=O)C2CCN(c3nc4ccccc4nc3C(F)(F)F)CC2)cc1 | x | x | x | -2.4% | x | x
CC/C(=N/NC(=O)c1ccccc1)c1ccc(OCCN2CCOCC2)cc1 | 70.4* | 18.3% | 5.5% | 5.2% | 80.1* | -3.0%
O=C(N/N=C/C=C/c1ccccc1)NC1CCCCC1 | 16.3* | -3.4% | 1.7% | -2.1% | 43.4 | 2.6%
COc1ccc(CNc2ncnc3c2c(-c2ccccc2)cn3-c2ccc(C)c(Cl)c2)cc1 | x | x | x | -5.4% | x | x
Cc1ccccc1NCc1nc2ccccc2n1C | 55.3* | u | -23.4% | -19.7% | 84.2* | 11.4%
CCc1ccc(NC(=O)c2ccc(NC(=O)C3CCCO3)cc2)cc1 (centres undefined) | 14.0* | 5.9% | -14.2% | 2.0% | 56.2* | 11.6%
CCc1ccc(NC(=O)c2cnc3scc(C)n3c2=O)cc1 | 34.0* | -7.9% | -0.5% | -5.8% | 11.0* | 0.6%
O=C(c1ccc(CSc2nc3ccncc3n2Cc2cccc(F)c2)cc1)N1CCCCC1 | x | x | x | 0.0% | x | x
Cn1c(-c2ccc3c(c2)OCO3)cnc1NCc1cccc(O)c1 | 25.4* | -10.5% | -1.0% | 0.8% | 43.8* | u
Cc1cccc(N2CCN(C(=O)Cn3nc(C)c4sc5ccccc5c4c3=O)CC2)c1C | x | x | x | -7.7% | x | x
CCCCC/C=C/C/C=C/CCCCCCCC(=O)NC(C)c1ccccc1 (centres undefined) | x | x | x | -2.1% | x | x
Cc1cc(NCCN2CCOCC2)n2ncc(-c3ccccc3)c2n1 | 28.2* | 21.6% | 0.7% | -0.2% | 41.2* | 9.8%
CC(Nc1ccc2c(c1)OCCO2)C(=O)N1CCc2ccccc21 (centres undefined) | 21.2* | 9.1% | -4.2% | -23.8% | 84.3* | -9.5%
Cc1c(C(=O)Nc2cccc(-c3nc4ccccc4s3)c2)oc2ccccc12 | x | x | x | -5.4% | x | x
Cc1ccccc1OCCOc1cccc(/C=N/NC(=O)Cc2nnc(N)s2)c1 | 38.3* | -5.3% | 3.2% | -6.7% | 136.9* | -10.1%
CCOC(=O)N1CCN(C(=O)CNC(=O)c2nn(-c3ccc(OC)cc3)c(=O)c3ccccc23)CC1 | 17.8* | 3.0% | 1.6% | -6.7% | 20.8 | 3.2%
CNC(=O)ON(C(=O)NC)C1N(C)C(=S)SC1(C)C (centres undefined) | 13.2* | -3.3% | 4.0% | -1.0% | 21.9 | 6.6%
Cc1ccc(Cl)cc1NC(=O)Cn1c(=O)n(CCC(=O)N2CCc3ccccc3C2)c(=O)c2ccccc21 | x | x | x | 4.6% | x | x
CN(C)C(=O)CNC(=O)Cc1ccccc1 | x | x | x | 0.0% | x | x
Cc1cccc(CNC(=O)c2ccc(NC(=O)N3CCSc4ccccc43)cc2)c1 | x | x | x | -4.3% | x | x
CCN(CC)S(=O)(=O)c1cccc(NC(=O)c2ccc(Br)cc2)c1 | 7.0 | 0.9% | 2.9% | 3.3% | 11.3 | -6.0%
CCOC(=O)c1ccc2c(c1)N(CC#N)C(=O)C(C)(C)O2 | 16.9* | -16.6% | -0.6% | -0.2% | 30.7 | -1.2%
Cc1csc2nc(NC(=O)c3ccccc3)sc(=O)c12 | 11.6* | 0.5% | 4.7% | -0.1% | 25.7 | -0.7%
SMILES | Cycloheximide cs | RE007 growth inh | LmPK inhibitor | TbPYK inhibitor | Shiga toxin inh | Giardia FBPA inh
COc1ccc(OC)c(C2CC(c3ccccc3)=NN2C(=S)Nc2ccccc2)c1 (centres undefined) | 8.4 | -11.2% | 2.5% | 2.6% | 30.7 | 0.1%
CC1(C)COC(c2cccc([N+](=O)[O-])c2)OC1 | x | 3.1% | x | -0.1% | x | x
CCN(CC)CCCn1c(-c2ccccc2)nc2c(NCCOC)nc(C)nc21 | x | x | x | x | x | 0.8%
COCCn1c(=O)c(-c2cn(C)c3ccccc23)nc2cnc(Oc3ccc(OC)cc3)nc21 | x | x | x | -1.2% | x | -16.3%
O=c1[nH]c(=O)c2nc(Br)n(C3OC(CO)C(O)C3O)c2[nH]1 (centres undefined) | x | x | x | x | x | -5.5%
CC(C)OC(=O)[C@@H]1CC[C@H](C)[C@@H](CCCCO)O1 | x | x | x | x | x | 1.0%
Cc1ccc(S(=O)(=O)c2c(C)cc(-c3ccccc3)[nH]c2=O)cc1 | -2.8 | -16.8% | -0.6% | 0.6% | 19.3 | 5.6%
NCCC[C@@H](CC(=O)N[C@@H]1CCCC[C@H]1C(=O)N[C@H](CC(=O)N[C@@H](CCC(=O)O)CC(=O)O)Cc1ccccc1)NC(=O)C[C@H](Cc1ccccc1)NC(=O)[C@@H]1CNCC[C@H]1N | x | x | x | x | x | -14.4%
COCCNC(=S)NNC(=O)CSCc1ccc(Cl)cc1Cl | -2.7 | 31.3% | 4.2% | u | 42.6* | 7.3%
O=c1c(N2CCCCC2)coc2ccccc12 | 19.9* | 0.3% | -19.2% | 2.5% | 54.7 | 8.3%
COc1ccc(-n2nc(C(=O)NCC(=O)N3CCN(c4ccccc4F)CC3)c3ccccc3c2=O)cc1 | 5.9 | -13.0% | -7.1% | -9.1% | 23.8 | 7.7%
CCOc1ccc(-c2n[nH]c(C)c2-c2ccccc2OC)c(O)c1 | -1.0 | 0.5% | 6.0% | 3.8% | -9.9 | -24.7%
CC(=O)c1ccc(OCCOc2ccc([N+](=O)[O-])cc2)cc1 | -3.2 | -16.8% | 2.8% | 1.0% | -11.3 | 5.0%
CCc1ccc(/C(C)=N/NC(=O)c2ccccn2)cc1 | 20.7* | -1.2% | -1.2% | 0.8% | 45.9 | -6.3%
O=C(Nc1nccs1)c1ccc(Cl)nc1 | 26.0 | -5.0% | -0.1% | 0.4% | 23.1 | -11.5%
Cc1ccccc1-n1c(-c2ccc3ccccc3n2)n[nH]c1=S | -2.3 | -5.9% | 17.8µM* | u | -3.9 | -25.4%
C(C#CCCCCCCCCC[n+]1ccccc1)#CCCCCCCCCC[n+]1ccccc1 | -3.2 | 7.94µM* | -2.3% | -4.1% | -8.7 | 6.4%
CC(C)(C)OC(=O)N1CCC(C(=O)N2CCC[C@H]2C(=O)O)CC1 | 9.6* | -9.2% | -0.7% | 5.2% | 60.1* | -14.5%
CCOc1ccc(/C=C/C(=O)NCc2ccccc2)cc1 | 20.3* | x | 1.2% | -8.1% | 29.6 | -1.8%
Nc1ncnc2c1nc(Br)n2C1O[C@H]2COP(=O)(O)O[C@@H]2C1O (some centres undefined) | x | x | x | x | x | -1.8%
CCOc1ccc2cc(-c3nnc(Nc4ccccc4F)s3)c(=O)oc2c1 | x | x | x | -6.4% | x | x
COc1ccc(NC(=O)c2nc3nccc(C)n3n2)cn1 | 32.6* | -3.4% | -21.6% | -8.1% | 44.3* | -0.6%
O=C(Nc1cc(C(F)(F)F)ccc1Cl)c1cnn(-c2ccccc2)c1-n1cccc1 | x | x | x | 4.2% | x | x
O=C(Nc1cnc2ccccn2c1=O)c1ccc(Cl)cc1Cl | 44.1* | 6.0% | u | -1.1% | 96.3* | 4.3%
CCOc1ccc(-c2cc(C(=O)NCCc3ccc(OC)c(OC)c3)[nH]n2)cc1 | x | x | x | 5.6% | x | x
